{"source": "PubChem BioAssay (NCATS)", "note": "Results filed as inconclusive are left out. Entries that show only a call come without a potency. The source made the active and inactive calls. The call rests on the fitted dose curve; in most records, active means well fitted cell-killing curve with a large enough effect; inconclusive means small, poorly fitted or top-dose-only effect, or effect the other way; inactive means no such curve, though single readings can be large or run the other way. Potency means the concentration at half of the fitted maximal effect."}
{"experiment": "Quantitative High-Throughput drug screen in 47 multiple myeloma cell lines against the NCATS MIPE library collection: L363_DSMZ cell viability assay (AID 1918984); further: nearly all actives have a fitted effect of over 40% in size", "settings": "L363 myeloma viability, CellTiter-Glo ATP luminescence, 48 h; series mostly up to 45.8 µM", "description": "PI: Beverly A. Mock Ph.D.\nLaboratory of Cancer Biology and Genetics,\nCenter for Cancer Research, National Cancer Institute,\nNational Institute of Health, Bethesda, Maryland\nDrug resistance and disease progression are common in multiple myeloma (MM) patients, underscoring the need for new therapeutic combinations. […] We hypothesized that effective combinations would reduce MYC expression and enhance p16 activity. […] These preclinical data identify potentially useful drug combinations for evaluation in drug-resistant MM and reveal potential mechanisms of combined drug sensitivity.\nDescribed herein is the primary MIPE qHTS used to cherrypick compounds. Validated compounds were then further tested for potential synergistic activiy.\n[1] Peat TJ, Gaikwad SM, Dubois W, Gyabaah-Kessie N, Zhang S, Gorjifard S, Phyo Z, Andres M, Hughitt VK, Simpson RM, Miller MA, Girvin AT, Taylor A, Williams D, D'Antonio N, Zhang Y, Rajagopalan A, Flietner E, Wilson K, Zhang X, Shinn P, Klumpp-Thomas C, McKnight C, Itkin Z, Chen L, Kazandijian D, Zhang J, Michalowski AM, Simmons JK, Keats J, Thomas CJ, Mock BA. Drug combinations identified by high-throughput screening promote cell cycle transition and upregulate Smad pathways in myeloma. Cancer Lett. 2023 Aug 1;568:216284. doi: 10.1016/j.canlet.2023.216284. Epub 2023 Jun 24. PMID: 37356470; PMCID: PMC10408729.\nSEQUENCE No. (e.g., 1, 2, 3, etc.); […] (e.g., Cells, Incubation, Reagent, etc.); VALUE and DESCRIPTION.\n1; Cells; 5 uL; white, solid bottom 1536-well Greiner assay plate.\n2; Compounds; 23 nL; Kalypsis pin tool (Wako USA) equipped with a 1536-well pin head to transfer to the assay plates.\n3; Incubation; 48 hours; 37C incubation.\n4; Reagent;5uL; CellTiter Glo (Promega).\n5; Detector; 425V; Luminescence; Viewlux PerkinElmer.\nNOTES (numbers refer to Sequence numbers above)\n1. The cell-based screening methods employed in this study were like those previously published. Briefly, the corresponding myeloma cell lines were screened in 1,536-well plates with 500 cells, 5-uL per well for inhibition of cell viability (assessed by measuring ATP levels with CellTiterGlo).\n2. NCATS MIPE 4.0 library of approved and investigational drugs were added using the Kalypsis pin tool. Wells treated with DMSO only for 100% viability and media only for 0% viability were used as controls.\n3. The assay plates were covered and incubated for 48 hours in a 37C, 5% CO2 incubator with controlled humidity.\n4. After 48 hours, CellTilter-GloTM luminescent substrate mix (Promega) reagent was added to the assay plate and plates we incubated for 5 min at room temperature.\n5. Signal was measured as median relative luminescence units on a ViewLux (PerkinElmer) multiplate reader.\n[1] Heske CM, Davis MI, Baumgart JT, Wilson K, Gormally MV, Chen L, Zhang X, Ceribelli M, Duveau DY, Guha R, Ferrer M, Arnaldez FI, Ji J, Tran HL, Zhang Y, Mendoza A, Helman LJ, Thomas CJ. Matrix Screen Identifies Synergistic Combination of PARP Inhibitors and Nicotinamide Phosphoribosyltransferase (NAMPT) Inhibitors in Ewing Sarcoma. Clin Cancer Res. 2017 Dec 1;23(23):7301-7311. doi: 10.1158/1078-0432.CCR-17-1121. Epub 2017 Sep 12. PMID: 28899971; PMCID: PMC6636827."}
{"smiles": "CC(C)Cn1cnc2c(N)nc3ccccc3c21", "Potency": "4.18 µM (active)"}
{"smiles": "CCOC(=O)[C@H](CCc1ccccc1)N[C@H]1CS[C@H](c2cccs2)CN(CC(=O)O)C1=O", "Potency": "0.662 µM (active)"}
{"smiles": "Cc1ccnc2c1NC(=O)c1cccnc1N2C1CC1", "Potency": "inactive"}
{"smiles": "Cc1ccc(S(=O)(=O)N[C@@H](Cc2ccccc2)C(=O)CCl)cc1", "Potency": "11.8 µM (active)"}
{"smiles": "CN1CCN(c2c(F)cc3c(=O)c(C(=O)O)cn4c3c2OCN4C)CC1", "Potency": "inactive"}
{"smiles": "O=C(O)c1cccnc1", "Potency": "inactive"}
{"smiles": "CNC(=O)c1cc(Oc2ccc(NC(=O)Nc3ccc(Cl)c(C(F)(F)F)c3)cc2)ccn1", "Potency": "6.62 µM (active)"}
{"smiles": "CN(Cc1cc(Br)cc(Br)c1N)C1CCCCC1", "Potency": "inactive"}
{"smiles": "C[C@@H]1CN(c2c(F)c(N)c3c(=O)c(C(=O)O)cn(C4CC4)c3c2F)C[C@H](C)N1", "Potency": "inactive"}
{"smiles": "CCN1CCCC1CNC(=O)c1cc(S(N)(=O)=O)ccc1OC", "note": "(stereo not given)", "Potency": "inactive"}
{"smiles": "O[C@@H](CNC[C@H](O)[C@H]1CCc2cc(F)ccc2O1)[C@@H]1CCc2cc(F)ccc2O1", "Potency": "16.6 µM (active)"}
{"smiles": "CCOC(=O)c1ccc(C#Cc2ccc3c(c2)C(C)(C)CCS3)nc1", "Potency": "inactive"}
{"smiles": "CCOCC(O)COc1ccc(NC(=O)CC[S+](C)C)cc1", "note": "(stereo not given)", "Potency": "inactive"}
{"smiles": "CCc1c2c(nc3ccc(OC(=O)N4CCC(N5CCCCC5)CC4)cc13)-c1cc3c(c(=O)n1C2)COC(=O)[C@]3(O)CC", "Potency": "0.0372 µM (active)"}
{"smiles": "CC(=O)Oc1ccccc1C(=O)Nc1ncc([N+](=O)[O-])s1", "Potency": "17.1 µM (active)"}
{"smiles": "O=C(O)c1cc(=O)[nH]c(=O)[nH]1", "Potency": "inactive"}
{"smiles": "NC(N)=NC(N)=NCCc1ccccc1", "Potency": "14.8 µM (active)"}
{"smiles": "COc1ccccc1OCC(O)COC(N)=O", "note": "(stereo not given)", "Potency": "inactive"}
{"smiles": "Nc1ccc(S(=O)(=O)Nc2ccccn2)cc1", "Potency": "inactive"}
{"smiles": "CN1CCN(c2c(F)cc3c(=O)c(C(=O)O)cn(CCF)c3c2F)CC1", "Potency": "inactive"}
{"smiles": "COc1ccc2cc3[n+](cc2c1OC)CCc1cc2c(cc1-3)OCO2", "Potency": "6.62 µM (active)"}
{"smiles": "CC(C)C[C@H](NC(=O)[C@H](CCc1ccccc1)NC(=O)CN1CCOCC1)C(=O)N[C@@H](Cc1ccccc1)C(=O)N[C@@H](CC(C)C)C(=O)[C@@]1(C)CO1", "Potency": "0.001 µM (active)"}
{"smiles": "CCOC(=O)[C@H](CCc1ccccc1)N[C@H]1CCc2ccccc2N(CC(=O)O)C1=O", "Potency": "7.43 µM (active)"}
{"smiles": "NC1(c2ccc(-c3nc4ccn5c(=O)[nH]nc5c4cc3-c3ccccc3)cc2)CCC1", "Potency": "2.64 µM (active)"}
{"smiles": "CCOC(=O)c1ccc(OC(=O)CCCCCN=C(N)N)cc1", "Potency": "inactive"}
{"smiles": "CNS(=O)(=O)CCc1ccc2[nH]cc(C3CCN(C)CC3)c2c1", "Potency": "23.5 µM (active)"}
{"smiles": "CC(C)(C#N)c1cc(Cn2cncn2)cc(C(C)(C)C#N)c1", "Potency": "inactive"}
{"smiles": "COCCCOc1cc(C[C@@H](C[C@H](N)[C@@H](O)C[C@H](C(=O)NCC(C)(C)C(N)=O)C(C)C)C(C)C)ccc1OC", "Potency": "inactive"}
{"smiles": "CCCN[C@H]1CCc2nc(N)sc2C1", "Potency": "inactive"}
{"smiles": "COc1cc(NS(=O)(=O)c2ccc(N)cc2)nc(OC)n1", "Potency": "inactive"}
{"smiles": "CCN[C@H]1C[C@H](C)S(=O)(=O)c2sc(S(N)(=O)=O)cc21", "Potency": "inactive"}
{"smiles": "Nc1nc(F)nc2c1ncn2[C@@H]1O[C@H](CO)[C@@H](O)[C@@H]1O", "Potency": "0.148 µM (active)"}
{"smiles": "CCc1cc(C(N)=S)ccn1", "Potency": "inactive"}
{"smiles": "Cc1cc(NS(=O)(=O)c2ccc(N)cc2)no1", "Potency": "inactive"}
{"smiles": "COc1nc(N)nc2c1ncn2[C@@H]1O[C@H](CO)[C@@H](O)[C@@H]1O", "Potency": "inactive"}
{"smiles": "O=P(O)(O)C(O)(Cc1cccnc1)P(=O)(O)O", "Potency": "inactive"}
{"smiles": "CCCc1nc(C)c2c(=O)[nH]c(-c3cc(S(=O)(=O)N4CCN(CC)CC4)ccc3OCC)nn12", "Potency": "4.18 µM (active)"}
{"smiles": "CN1CCCC(n2nc(Cc3ccc(Cl)cc3)c3ccccc3c2=O)CC1", "note": "(stereo not given)", "Potency": "9.35 µM (active)"}
{"smiles": "CC[C@H](NC(C)C)[C@H](O)c1ccc(O)c2[nH]c(=O)ccc12", "Potency": "inactive"}
{"smiles": "OCc1ccc(-c2nn(Cc3ccccc3)c3ccccc23)o1", "Potency": "inactive"}
